# Measured values as given in PubChem BioAssay (EPA / NIEHS).
# Results filed as inconclusive are left out. The source made the active and inactive calls. Rule for the calls, unless noted: active = hit-call score of the fitted dose curve at least 0.9, where 1 is the maximum; inactive = score below 0.9.
# Columns and labels:
# [1] = CCTE_Deisenroth_5AR_NBTE_donor: CCTE's 5alpha-reductase NanoBRET Target Engagement Assay […], Deisenroth Lab (AID 2284319); conditions: actives raise or lower the signal
# In short: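 SRD5A2-NanoLuc, HEK293T, 20 h expression. Chemical 10 nM - 29.9 uM, 8 conc, duplicate; 3 h preincubation + 2 h testosterone tracer. Nano-Glo substrate plus extracellular NanoLuc inhibitor; donor lum 460 nm. DMSO baseline, bidirectional fit.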
# [2] = CCTE_Deisenroth_5AR_NBTE_acceptor: CCTE's 5alpha-reductase NanoBRET Target Engagement Assay - Autofluorescence Screen, Deisenroth Lab (AID 2284321); conditions: actives raise or lower the signal;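 note: compound fluorescence in the acceptor channel under 460 nm excitation flags autofluorescence artifacts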
# In short: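 Acceptor-channel fluorescence flags artifacts, with excitation fixed at 460 nm. Nominal 100 uM chemical samples were read in triplicate runs, and signal changes were fitted in both directions relative to DMSO.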
# SRD5A2 (gene 6716) = experiment: CCTE_Deisenroth_5AR_NBTE_ratio: CCTE's 5alpha-reductase NanoBRET Target Engagement Assay - Ratio, Deisenroth Lab (AID 2284322); conditions: actives raise or lower the signal
# In short: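 HEK293T cells transiently expressing an SRD5A2-NanoLuc fusion (20 h post-transfection) were exposed to test chemical (10 nM - 29.9 uM, 8 points) for 3 h, then testosterone tracer for a further 2 h. Acceptor/donor BRET ratio was fitted bidirectionally against DMSO baseline.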
# [3] = tested on: Brachyury (BRA) Protein Expression, Deisenroth Lab, TBXT (gene 6862); experiment: CCTE_Deisenroth_DEVTOX-GLR_legacy_Bra: (Legacy) CCTE's DevTox GLR-Endo Assay Evaluation of Brachyury (BRA) Protein Expression, Deisenroth Lab (AID 2284329)
# In short: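 High-content imaging of fixed RUES2-GLR cells after a 48-hour differentiation with two compound exposures yields percent cells whose Bra signal exceeds pluripotent control median by 5x BMAD; values are baseline-corrected to DMSO.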
# [4] = CCTE_Deisenroth_DEVTOX-GLR_legacy_CellCount: (Legacy) Viability Assessment in CCTE's DevTox GLR-Endo Assay, Deisenroth Lab (AID 2284331); conditions: actives raise or lower the signal
# In short: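 Viability is taken from imaged nuclei counts in fixed RUES2-GLR cultures after 48 h of differentiation under two 24 h-spaced chemical exposures, 10 concentrations from 1 nM to 200 uM, gain or loss versus DMSO baseline.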
# IYD (gene 389434) = experiment: CCTE_GLTED_hIYD: CCTE's human Iodotyrosine Deiodinase (xIYD) Inhibition Assay, Great Lakes Toxicology and Ecology Division (GLTED) Lab (AID 2284317; active = hit-call score of the fitted dose curve at least 0.9, where 1 is the maximum;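 note: cell-free human IYD enzyme made in baculovirus insect cells; iodide freed from monoiodotyrosine measured by cerium arsenite color change at 420 nm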)
# In short: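 Deiodination of MIT by insect-cell-produced human IYD is measured after a 3 h incubation with test chemical. Free iodide passes through a Dowex column and accelerates Sandell-Kolthoff Ce4+ reduction, read at 420 nm; run in triplicate.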
# [5] = TAMU_PeakParms_SingleDonor1434_Asystole: Texas A&M University (TAMU) 1.5-hr Human Induced Pluripotent Stem Cell (iPSC)-derived Cardiomyocytes Calcium (Ca+2) Flux Assay for Cardiotoxicity: Asystole (quiescence of beating) (AID 2284328; active = hit-call score of the fitted dose curve at least 0.9, where 1 is the maximum)
# Procedure: TAMU_PeakParms is a cell-based, multiplexed-readout assay that uses iPSC-derived cardiomyocytes with measurements taken at 1.5 hours after chemical dosing in a microplate: 384-well plate.TAMU_PeakParms_SingleDonor1434_Chronotopy is a phenotype derived from the peak.freq.avg parameter and uses an EC95 as its POD (95% decrease in beat rate, compared to controls). Peak.Freq.Avg measures the average peak frequency, in beats per second, using Fluorescence intensity as a functional reporter from Calcium (Ca+2) flux assay technology. There is no preprocessing performed on the data used to model this phenotype.Data from the assay component TAMU_PeakParms_SingleDonor1434_Asystole was analyzed into 1 assay endpoint. This assay endpoint, TAMU_PeakParms_SingleDonor1434_Asystole, was analyzed in the positive analysis fitting direction relative to DMSO as the negative control and baseline of activity. Using a type of functional reporter, loss-of-signal activity can be used to understand changes in the cardiac function. To generalize the intended target to other relatable targets, this assay endpoint is annotated to the cardiomyocyte function intended target family, where the subfamily is cessation of beating.
# Each test compound from the chemical master plates was transferred into new tissue culture-treated 384-well microplates using acoustic dispensing (Labcyte Echo 550, Beckman Coulter, Indianapolis, IN) in amounts that would result in 5x concentrations (1, 5, 50, 500 uM) in the working plate in a final volume of 50 uL. Chemicals were randomly divided into 16 separate 384-well plates for screening such that the outer-most wells were left empty (308 wells were used on each plate). Fifteen of the plates contained unique test chemicals (n = 65 chemicals, 4 concentrations, one replicate each), positive controls (n = 10 chemicals, one concentration, 3 replicates each), vehicle (0.5% DMSO, n = 12), and media-only (n = 6) wells. Plate 16 contained test chemicals (n = 54 chemicals, 4 concentrations, one replicate each), inter-plate replicates (n = 11 chemicals with replicates, 4 concentrations, one replicate each), and the same design of positive controls and vehicle- and media-only wells as other plates. These plates were stored at -80C until the day of the assay. On assay day, the 5x concentrated chemical working plate was prepared by adding 50 uL cardiomyocyte maintenance medium containing 2.5% v/v DMSO to each well of the microplates. Then, 12.5 uL of 5x concentrated test chemical solution was added to the test plate to yield final concentrations of 0.2, 1, 10, and 100 uM in 0.5% v/v DMSO using the liquid handling robotics of the FLIPR Tetra. FLIPR Tetra settings were optimized to mix and then transfer test chemicals to the microplate at height = 40 uL, speed = 1 uL/sec, and removal speed = 6 mm/sec, resulting in a total volume of 62.5 uL/well with 0.5% v/v DMSO in cardiomyocyte maintenance medium. Immediately after chemical transfer, cells were incubated 37C and 5% CO2 for 90 minutes. Next, the total volume of cell culture medium containing Ca2+ dye (from the Ca2+ flux assay conducted first) was aspirated and replaced with 25 uL/well pre-warmed staining solution with fluorescent probes for nuclei and mitochondria (2.2 ug/mL Hoechst 33342 and 0.2 uM MitoTracker Orange in cardiomyocyte maintenance medium with 1:500 penicillin/streptomycin solution). […]
# [6] = CCTE_Mundy_HCI_iCellGluta_NOG_NeuriteLength: CCTE's Neurite Outgrowth Assay in iCellGluta cells for Neurite Length, Mundy Lab (AID 2284318; active = hit-call score of the fitted dose curve at least 0.9, where 1 is the maximum)
# Procedure: CCTE_Mundy_HCI_iCellGluta_NOG is a multiplexed, cell-based-readout assay that uses iCell GlutaNeurons from FUJIFILM Cellular Dynamics, Inc. (FCDI), human glutamatergic enriched neurons derived from induced pluripotent stem (iPS) cells, with measurements taken at 50.33 hours after chemical dosing in a microplate: 96-well plate.CCTE_Mundy_HCI_iCellGluta_NOG_NeuriteLength is one of four components of the CCTE_Mundy_HCI_iCellGluta_NOG assay. It measures neurite outgrowth related to neurite length using High Content Imaging of fluorescently labelled markers.Data from the assay component CCTE_Mundy_HCI_iCellGluta_NOG_NeuriteLength was analyzed at the endpoint CCTE_Mundy_HCI_iCellGluta_NOG_NeuriteLength in the positive analysis fitting direction relative to DMSO as the negative control and baseline of activity. Using a type of morphology reporter, loss-of-signal activity can be used to understand developmental effects.
# Exposure starts 2 hours post-plating by adding 10 ul of the working solution to 90 ul of media in the wells for a 1/10 dilution. […] A Cellomics ArrayScan VTi HCS Reader is used for automated image acquisition and analysis of neurite outgrowth.
# [7] = IUF_NPC1_cytotoxicity_72hr: Cytotoxicity Assessment at 72 hours in the Leibniz Research Institute for Environmental Medicine (IUF) Neural Progenitor Cell Proliferation Assay (NPC1) (AID 2284332; active = hit-call score of the fitted dose curve at least 0.9, where 1 is the maximum;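 note: rising LDH signal means more cytotoxicity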)
# In short: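 Membrane-integrity loss is scored from LDH released into the medium, detected as resorufin fluorescence, with activity fitted upward relative to baseline. Test material stays on human fetal-derived progenitor spheres for 72 h.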
compound,measurement,setting,value
CN1C(=O)CC[C@H]1c1cccnc1,outcome,[1],inactive
same,outcome,[2],inactive
same,outcome,SRD5A2 (gene 6716),inactive
OCCO,outcome,[3],inactive
same,outcome,[4],inactive
O=C(O)Cc1cc(I)c(Oc2ccc(O)c(I)c2)c(I)c1,AC50,[1],28.2 µM (active)
same,AC50,[2],14.3 µM (active)
same,AC50,SRD5A2 (gene 6716),77.3 µM (active)
COc1cc(C(=O)NC2CCN(C)CC2)ccc1Nc1ncc2c(n1)N(C1CCCC1)CC(F)(F)C(=O)N2C,outcome,[1],inactive
same,outcome,[2],inactive
same,outcome,SRD5A2 (gene 6716),inactive
CCOC(=O)O[C@H](C)OC(=O)c1ccc2c(c1)cc(C(=O)NC1CCN(C(C)C)CC1)n2Cc1cc(-c2ccc(Cl)s2)on1,AC50,IYD (gene 389434),56.4 µM (active)
CC(C)(C)c1csc(-c2cc3cc(OCc4ccccc4CC(=O)O)ccc3o2)n1,AC50,IYD (gene 389434),68.7 µM (active)
CN(C)c1ccc(C(=C2C=CC(=[N+](C)C)C=C2)c2ccc(N(C)C)cc2)cc1,outcome,IYD (gene 389434),inactive
same,AC50,[1],12.6 µM (active)
same,AC50,[2],4.78 µM (active)
same,AC50,SRD5A2 (gene 6716),0.593 µM (active)
same,AC50,[5],0.589 µM (active)
CO[C@H]1/C=C/O[C@@]2(C)Oc3c(C)c(O)c4c(O)c(c(/C=N/N5CCN(C)CC5)c(O)c4c3C2=O)NC(=O)/C(C)=C\C=C\[C@H](C)[C@H](O)[C@@H](C)[C@@H](O)[C@@H](C)[C@H](OC(C)=O)[C@@H]1C,AC50,[1],50 µM (active)
same,outcome,[2],inactive
same,AC50,SRD5A2 (gene 6716),54.3 µM (active)
same,AC50,[3],89.7 µM (active)
Clc1cc(Cl)c2c(c1)N=C1CCCCCN1C2,outcome,IYD (gene 389434),inactive
CCCCOC(=O)c1ccc(O)cc1,AC50,[3],100 µM (active)
same,AC50,[4],38.2 µM (active)
O=C1O[C@H]([C@@H](O)CO)C(O)=C1O,outcome,[6],inactive
same,outcome,[7],inactive
O=c1c(-c2ccc(O)cc2)coc2cc(O)cc(O)c12,outcome,IYD (gene 389434),inactive
same,outcome,[1],inactive
same,outcome,[2],inactive
same,outcome,SRD5A2 (gene 6716),inactive
